In general, AC50 refers to the midpoint of the concentration-response curve, whichever way the signal moves.

Results filed as inconclusive are left out. Activity calls are given as the source filed them. Rule for the calls, unless noted: active = hit-call score of the fitted dose curve at least 0.9, where 1 is the maximum; inconclusive = response in the unintended direction; inactive = score below 0.9.

The results in this text go back to PubChem BioAssay (EPA / NIEHS).

Test [1] in a line: ATG_ERE_CIS: Attagene CIS-FACTORIAL HepG2 Assay for Estrogen Response Element (ERE) (AID 2282940; active = hit-call score of the fitted dose curve at least 0.9, where 1 is the maximum; inactive = score below 0.9). The conditions noted are these: HepG2 ERE cis-reporter, Attagene RNA transcript; actives raise or lower the signal. The procedure, abridged:
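HepG2 cells transiently transfected with cis-promoter-driven multiplexed reporter transcription units report endogenous TF activity. After 24 h compound exposure, reporter mRNA is quantified by RT-PCR with capillary electrophoresis fluorescence; bidirectional fitting versus DMSO baseline.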

Test [2] concerns the target Bile acid receptor (Homo sapiens) (UniProt Q96RI1). The test is described as follows: ATG_IR1_CIS: Attagene CIS-FACTORIAL HepG2 Assay for human Nuclear Receptor Subfamily 1 Group H Member 4 (NR1H4), IR1 submotif (AID 2282946; active = hit-call score of the fitted dose curve at least 0.9, where 1 is the maximum; inactive = score below 0.9). The conditions noted are these: IR1 reporter transcription, actives raise or lower the signal. In short, it runs like this:
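HepG2 cells transiently transfected with multiplexed cis-element reporter units read endogenous transcription factor activity. After 24 h compound exposure, reporter mRNA was quantified by RT-PCR, fluorescent labelling, HpaI digestion and capillary electrophoresis; bidirectional fitting versus DMSO baseline.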

Test [3] is described as follows: ATG_M_19_TRANS: Attagene TRANS-FACTORIAL HepG2 Assay for M19 Transcription Factor (Internal Marker) (AID 2282974). The note with it: HepG2 Attagene TRANS-FACTORIAL M19 internal marker reporter. In short, it runs like this: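 Transfected HepG2 (GAL4-UAS MRTUs), 24 h compound, TriZol RNA, DNase-treated RT, reporter PCR, FAM label, HpaI digest, CE fluorescence; gain vs DMSO.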

Test [4] concerns the target Bile acid receptor (Homo sapiens) (UniProt Q96RI1). The test is described as follows: ATG_FXR_TRANS: Attagene TRANS-FACTORIAL HepG2 Assay for Farnesoid X Receptor (FXR) (AID 2282979).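 Note: hits raise reporter mRNA above DMSO so AC50 marks FXR activation.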 The note with it: HepG2 Attagene TRANS FXR-GAL4 reporter transcription. The procedure, abridged: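 Chimeric FXR-GAL4 activity in transiently transfected human HepG2 liver cells is scored as induction of reporter mRNA after 24 h of dosing. Detection uses RT-PCR with fluorescent labelling and capillary electrophoresis, with DMSO serving as baseline.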

Test [5] deals with human Peroxisome Proliferator-activated Receptor delta (PPARd), PPARD (gene 5467) (UniProt Q03181). Kind of test: ATG_PPARd_TRANS: Attagene TRANS-FACTORIAL HepG2 Assay for human Peroxisome Proliferator-activated Receptor delta (PPARd) (AID 2283002). In short, it runs like this:
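Read-out is induced reporter mRNA, quantified by RT-PCR with fluorescent labelling and capillary electrophoresis after 24 h dosing. Cells are HepG2 transiently carrying multiple GAL4-UAS reporter units driven by exogenous NR-GAL4 chimeras; DMSO serves as baseline.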

A short description of test [6]: TOX21_p53_BLA_p2_viability: Viability Assessment in the Tox21 HCT-116 p53 Agonism Beta-lactamase Assay, Phase 2 (AID 2283591).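 Note: compound exposure lasted 16 h at 37 °C; actives lower the ATP signal meaning cytotoxicity.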 The procedure, abridged:
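Cytotoxicity readout: CellTiter-Glo ATP luminescence, 30 min at room temperature, after the beta-lactamase read. Cells were HCT116 exposed 16 h at 37C to compounds pin-transferred at 217-fold dilution from DMSO stocks.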

A short description of test [7]: TOX21_p53_BLA_p3_viability: Viability Assessment in the Tox21 HCT-116 p53 Agonism Beta-lactamase Assay, Phase 3 (AID 2283593).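 Note: cells exposed to compound for 16 h before reading.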 The procedure, abridged: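 Cellular ATP was quantified by CellTiter-Glo luminescence, read after 30 min at room temperature. Beforehand, HCT116 cells (4000/well) received compound 5 h post-seeding, 217-fold diluted from DMSO, then incubated 16 h at 37C.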

Test [8] addresses Cellular tumor antigen p53 (Homo sapiens) (UniProt P04637). The test is described as follows: TOX21_p53_BLA_p3_ratio: Tox21 HCT-116 p53 Agonism Beta-lactamase Assay, Ratio, Phase 3 (AID 2283596). The procedure, abridged:
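Cells were seeded at 4000/well, rested 5 h at 37C, then dosed with DMSO compound solutions (217-fold dilution) for 16 h. CCF4-AM substrate was loaded for 2 h at room temperature, and the 460/530 nm emission ratio was fitted for gain of signal versus DMSO.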

Test [9] in a line: TOX21_p53_BLA_p4_viability: Viability Assessment in the Tox21 HCT-116 p53 Agonism Beta-lactamase Assay, Phase 4 (AID 2283597).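 Note: hits lower the luminescence signal meaning cytotoxicity.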 In short, it runs like this:
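Viability is taken as cellular ATP: after 16 h compound exposure of HCT116 cells and a 2 h room-temperature CCF4-AM substrate step, CellTiter-Glo reagent is added and luminescence is measured 30 min later.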

Test [10] has as its target Cellular tumor antigen p53 (Homo sapiens) (UniProt P04637). Kind of test: TOX21_p53_BLA_p4_ratio: Tox21 HCT-116 p53 Agonism Beta-lactamase Assay, Ratio, Phase 4 (AID 2283601). The procedure, abridged:
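Signal is the blue/green (460nm/530nm) ratio of cleaved versus uncleaved CCF4-AM substrate, read after 2 h substrate loading. Cells were HCT116 carrying the p53-responsive beta-lactamase reporter, dosed 16 h at 37C, 5% CO2; CellTiter-Glo measured in parallel.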

A short description of test [11]: ATG_RORE_CIS: Attagene CIS-FACTORIAL HepG2 Assay for human RAR-related Orphan Receptor Element (RORE) (AID 2282959; active = hit-call score of the fitted dose curve at least 0.9, where 1 is the maximum; inactive = score below 0.9). The conditions noted are these: HepG2 Attagene cis-factorial RORE reporter, mRNA; actives raise or lower the signal. The procedure, abridged:
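A 24-hour exposure of transfected HepG2 hepatoma cells precedes RNA isolation and reporter RT-PCR. Labeled products are digested with HpaI and resolved by capillary electrophoresis, with gain or loss of signal scored relative to DMSO.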

Test [12] has as its target Peroxisome proliferator-activated receptor gamma (Homo sapiens) (UniProt P37231). Kind of test: ATG_PPARg_TRANS: Attagene TRANS-FACTORIAL HepG2 Assay for human Peroxisome Proliferator-activated Receptor-gamma (PPARg) (AID 2283007). The procedure, abridged:
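Twenty-four hours after chemical dosing of transiently transfected HepG2 cells, isolated RNA was converted to cDNA, reporter sequences amplified and 6-FAM-labelled, then HpaI-digested and analysed by capillary electrophoresis. Signal increase against DMSO was fitted.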

The target of test [13] is human Retinoid X Receptor beta (RXRb), RXRB (gene 6257) (UniProt P28702). Kind of test: ATG_RXRb_TRANS: Attagene TRANS-FACTORIAL HepG2 Assay for human Retinoid X Receptor beta (RXRb) (AID 2283013). In short, it runs like this:
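Readout is reporter transcript induction after 24 h dosing. It is measured by RT-PCR of total RNA followed by fluorescent capillary electrophoresis. HepG2 liver cells carry transfected multiple reporter units driven by an exogenous RXRb-Gal4 fusion; activity is relative to DMSO.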

Test [14] concerns the target human Vitamin D Receptor (VDR), VDR (gene 7421) (UniProt P11473). The test is described as follows: ATG_VDR_TRANS: Attagene TRANS-FACTORIAL HepG2 Assay for human Vitamin D Receptor (VDR) (AID 2283022). The procedure, abridged: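 Fluorescence of labelled reporter cDNA fragments, resolved by capillary electrophoresis, gives mRNA induction after 24 h treatment of HepG2 cells carrying transfected Gal4-fusion reporter units. Activity is fitted in the positive direction with DMSO as baseline.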

The nature of test [15]: ATG_GAL4_TRANS: Attagene TRANS-FACTORIAL HepG2 Assay for GAL4 (Internal Marker) (AID 2282976). The conditions noted are these: HepG2 Attagene TRANS GAL4 internal marker reporter. In short, it runs like this:
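Fluorescence from capillary electrophoresis of labelled RT-PCR products quantifies reporter mRNA induction after 24 h dosing of HepG2 cells carrying transfected GAL4-UAS reporter transcription units. Vehicle DMSO serves as baseline.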

In test [16] the target is human RAR-related Orphan Receptor beta (RORb), RORB (gene 6096) (UniProt Q92753). Kind of test: ATG_RORb_TRANS: Attagene TRANS-FACTORIAL HepG2 Assay for human RAR-related Orphan Receptor beta (RORb) (AID 2283010).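 For AC50: potency for increased reporter mRNA meaning activation of RORb-Gal4 chimera.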 In short, it runs like this:
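Read-out is reporter mRNA induction, quantified by RT-PCR with fluorescent capillary electrophoresis, 24 h post-dose in transiently transfected HepG2 expressing exogenous NR-Gal4 chimera. Activity fitted upward versus DMSO.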

Test [17] addresses Oxysterols receptor LXR-alpha (Homo sapiens) (UniProt Q13133). The test is described as follows: ATG_LXRa_TRANS: Attagene TRANS-FACTORIAL HepG2 Assay for human Liver X Receptor alpha (LXRa) (AID 2282980). The note with it: HepG2 Attagene TRANS reporter, LXRa transactivation. The procedure, abridged: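 Transient HepG2 transfectants, 24 h dosing, RT-PCR/CE mRNA reporter quantitation; gain-of-signal vs DMSO.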

Test [18] can be described thus: ATG_PBREM_CIS: Attagene CIS-FACTORIAL HepG2 Assay for human Phenobarbital-responsive Enhancer Module (PBREM) (AID 2282955; active = hit-call score of the fitted dose curve at least 0.9, where 1 is the maximum; inactive = score below 0.9). The conditions noted are these: HepG2 PBREM cis-reporter, Attagene multiplexed transcription; actives raise or lower the signal. In short, it runs like this:
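Measures endogenous factor action on a phenobarbital-responsive enhancer module. HepG2 transiently carrying cis reporters, 24 h treatment, mRNA read-out by RT-PCR plus capillary electrophoresis.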

For test [19], the target named is Nuclear receptor subfamily 1 group I member 3 (Homo sapiens) (UniProt Q14994). The test is described as follows: ATG_CAR_TRANS: Attagene TRANS-FACTORIAL HepG2 Assay for human Constitutive Androstane Receptor (CAR) (AID 2282969).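 Note: activators raise reporter mRNA above DMSO so AC50 marks induction.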 The conditions noted are these: HepG2 Attagene TRANS-FACTORIAL CAR reporter. The procedure, abridged: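 Signal is reporter mRNA induction relative to DMSO, measured 24 h after dosing by RT-PCR with fluorescent primer extension and capillary electrophoresis. Human HepG2 liver cells carried transiently transfected chimeric NR-Gal4/GAL4-UAS reporter constructs.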
Sequence of Nuclear receptor subfamily 1 group I member 3 (Homo sapiens) (Q14994 whole entry, looked up, the tested form may be a part): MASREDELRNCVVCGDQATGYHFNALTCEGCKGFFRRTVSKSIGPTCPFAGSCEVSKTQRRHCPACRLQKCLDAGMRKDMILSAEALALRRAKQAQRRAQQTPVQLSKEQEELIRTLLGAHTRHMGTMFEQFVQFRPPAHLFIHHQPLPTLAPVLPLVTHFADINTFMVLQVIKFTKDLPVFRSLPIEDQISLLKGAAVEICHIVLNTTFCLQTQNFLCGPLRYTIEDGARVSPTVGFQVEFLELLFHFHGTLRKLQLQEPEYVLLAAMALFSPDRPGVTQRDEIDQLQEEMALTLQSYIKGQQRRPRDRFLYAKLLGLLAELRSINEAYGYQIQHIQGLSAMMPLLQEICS

The target in test [20] is Glucocorticoid receptor (Homo sapiens) (UniProt P04150). Kind of test: ATG_GR_TRANS: Attagene TRANS-FACTORIAL HepG2 Assay for human Glucocorticoid Receptor (GR) (AID 2282978).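 Note: activators score as hits since higher reporter transcript over DMSO is fitted.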 The note with it: HepG2 Attagene TRANS GR reporter, mRNA transcription. In short, it runs like this:
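After 24 h incubation with test chemical, transfected HepG2 cells were lysed for RNA; reporter cDNA was amplified, FAM-labelled, HpaI-digested and sized on a capillary analyser. Signal gain relative to DMSO was scored.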

Sequence of human Peroxisome Proliferator-activated Receptor delta (PPARd), PPARD (gene 5467) (Q03181 whole entry, looked up, the tested form may be a part): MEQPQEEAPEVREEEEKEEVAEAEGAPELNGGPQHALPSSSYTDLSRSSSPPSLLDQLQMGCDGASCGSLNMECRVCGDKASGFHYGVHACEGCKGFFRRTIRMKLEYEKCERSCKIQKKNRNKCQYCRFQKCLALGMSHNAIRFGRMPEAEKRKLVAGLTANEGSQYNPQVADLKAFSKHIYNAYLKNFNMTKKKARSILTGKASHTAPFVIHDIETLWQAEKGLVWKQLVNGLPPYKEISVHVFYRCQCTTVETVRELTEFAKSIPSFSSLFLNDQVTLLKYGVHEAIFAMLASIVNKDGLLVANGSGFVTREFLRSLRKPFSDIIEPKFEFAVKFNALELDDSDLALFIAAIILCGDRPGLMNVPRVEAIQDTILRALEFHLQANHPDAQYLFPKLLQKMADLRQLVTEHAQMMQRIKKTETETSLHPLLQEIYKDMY
Sequence of Peroxisome proliferator-activated receptor gamma (Homo sapiens) (P37231 whole entry, looked up): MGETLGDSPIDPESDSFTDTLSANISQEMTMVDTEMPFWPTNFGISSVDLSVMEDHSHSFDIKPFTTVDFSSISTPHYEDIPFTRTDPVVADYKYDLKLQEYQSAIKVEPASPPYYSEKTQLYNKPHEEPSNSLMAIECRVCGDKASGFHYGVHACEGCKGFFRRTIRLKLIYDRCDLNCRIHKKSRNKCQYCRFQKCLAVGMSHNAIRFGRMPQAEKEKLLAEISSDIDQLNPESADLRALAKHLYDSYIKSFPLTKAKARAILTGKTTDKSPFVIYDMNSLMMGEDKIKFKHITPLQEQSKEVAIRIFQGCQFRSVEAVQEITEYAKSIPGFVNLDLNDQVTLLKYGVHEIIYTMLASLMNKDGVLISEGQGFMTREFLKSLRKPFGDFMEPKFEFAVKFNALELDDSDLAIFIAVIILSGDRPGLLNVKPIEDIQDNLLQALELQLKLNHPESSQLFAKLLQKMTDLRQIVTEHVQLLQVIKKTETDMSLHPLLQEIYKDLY
Sequence of Bile acid receptor (Homo sapiens) (Q96RI1 whole entry, looked up, the tested form may be a part): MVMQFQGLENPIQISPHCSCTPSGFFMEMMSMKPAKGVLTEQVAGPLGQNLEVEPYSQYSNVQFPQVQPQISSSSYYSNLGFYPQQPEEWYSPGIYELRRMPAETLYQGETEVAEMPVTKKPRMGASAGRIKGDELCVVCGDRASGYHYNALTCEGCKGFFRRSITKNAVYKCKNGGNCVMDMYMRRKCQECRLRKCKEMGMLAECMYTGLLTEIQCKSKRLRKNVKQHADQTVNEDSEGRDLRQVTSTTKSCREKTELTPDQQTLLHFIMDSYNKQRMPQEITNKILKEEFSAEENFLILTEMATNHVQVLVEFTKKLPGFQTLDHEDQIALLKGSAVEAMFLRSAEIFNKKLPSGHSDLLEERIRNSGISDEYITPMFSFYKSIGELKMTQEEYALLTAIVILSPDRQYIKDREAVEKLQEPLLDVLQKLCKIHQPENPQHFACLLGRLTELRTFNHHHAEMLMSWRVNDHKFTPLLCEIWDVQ
Sequence of Oxysterols receptor LXR-alpha (Homo sapiens) (Q13133 whole entry, looked up): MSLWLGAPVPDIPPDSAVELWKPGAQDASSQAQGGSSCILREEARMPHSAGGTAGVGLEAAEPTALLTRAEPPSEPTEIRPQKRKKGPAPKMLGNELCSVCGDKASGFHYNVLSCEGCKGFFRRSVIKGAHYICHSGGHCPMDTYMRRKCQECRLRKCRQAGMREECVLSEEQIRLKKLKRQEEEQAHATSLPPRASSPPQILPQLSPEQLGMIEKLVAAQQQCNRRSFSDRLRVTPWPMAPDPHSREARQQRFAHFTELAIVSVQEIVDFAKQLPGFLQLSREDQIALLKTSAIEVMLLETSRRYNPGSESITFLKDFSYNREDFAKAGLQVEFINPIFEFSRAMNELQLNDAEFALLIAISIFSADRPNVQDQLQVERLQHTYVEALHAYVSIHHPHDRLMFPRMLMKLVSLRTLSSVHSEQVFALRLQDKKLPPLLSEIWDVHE
Sequence of human RAR-related Orphan Receptor beta (RORb), RORB (gene 6096) (Q92753 whole entry, looked up, the tested form may be a part): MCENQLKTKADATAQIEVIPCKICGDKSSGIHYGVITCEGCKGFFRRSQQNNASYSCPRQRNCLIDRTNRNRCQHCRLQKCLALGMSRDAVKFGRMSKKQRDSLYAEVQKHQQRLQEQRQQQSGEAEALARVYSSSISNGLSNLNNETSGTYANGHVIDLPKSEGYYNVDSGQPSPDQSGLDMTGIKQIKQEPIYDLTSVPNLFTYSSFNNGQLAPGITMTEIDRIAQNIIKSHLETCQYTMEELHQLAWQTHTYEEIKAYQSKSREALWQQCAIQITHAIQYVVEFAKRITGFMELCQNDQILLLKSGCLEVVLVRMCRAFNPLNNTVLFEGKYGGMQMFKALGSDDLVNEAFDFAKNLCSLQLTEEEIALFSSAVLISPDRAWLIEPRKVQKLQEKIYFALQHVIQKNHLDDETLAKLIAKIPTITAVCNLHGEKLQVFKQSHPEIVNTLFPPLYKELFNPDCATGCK
Sequence of human Retinoid X Receptor beta (RXRb), RXRB (gene 6257) (P28702 whole entry, looked up, the tested form may be a part): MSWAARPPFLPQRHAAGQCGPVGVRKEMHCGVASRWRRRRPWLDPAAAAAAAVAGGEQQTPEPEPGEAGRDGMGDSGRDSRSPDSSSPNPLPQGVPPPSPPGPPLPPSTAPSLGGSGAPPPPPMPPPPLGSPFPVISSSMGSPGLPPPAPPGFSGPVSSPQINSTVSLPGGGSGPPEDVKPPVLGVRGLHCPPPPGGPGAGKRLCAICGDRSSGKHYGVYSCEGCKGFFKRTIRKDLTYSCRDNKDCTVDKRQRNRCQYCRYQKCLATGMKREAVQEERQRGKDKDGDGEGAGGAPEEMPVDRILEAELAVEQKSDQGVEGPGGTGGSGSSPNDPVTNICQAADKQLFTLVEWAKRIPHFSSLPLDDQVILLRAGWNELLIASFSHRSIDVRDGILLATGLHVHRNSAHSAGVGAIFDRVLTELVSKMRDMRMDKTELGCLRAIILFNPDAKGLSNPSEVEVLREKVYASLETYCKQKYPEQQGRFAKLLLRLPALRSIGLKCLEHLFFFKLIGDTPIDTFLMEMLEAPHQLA
Sequence of human Vitamin D Receptor (VDR), VDR (gene 7421) (P11473 whole entry, looked up, the tested form may be a part): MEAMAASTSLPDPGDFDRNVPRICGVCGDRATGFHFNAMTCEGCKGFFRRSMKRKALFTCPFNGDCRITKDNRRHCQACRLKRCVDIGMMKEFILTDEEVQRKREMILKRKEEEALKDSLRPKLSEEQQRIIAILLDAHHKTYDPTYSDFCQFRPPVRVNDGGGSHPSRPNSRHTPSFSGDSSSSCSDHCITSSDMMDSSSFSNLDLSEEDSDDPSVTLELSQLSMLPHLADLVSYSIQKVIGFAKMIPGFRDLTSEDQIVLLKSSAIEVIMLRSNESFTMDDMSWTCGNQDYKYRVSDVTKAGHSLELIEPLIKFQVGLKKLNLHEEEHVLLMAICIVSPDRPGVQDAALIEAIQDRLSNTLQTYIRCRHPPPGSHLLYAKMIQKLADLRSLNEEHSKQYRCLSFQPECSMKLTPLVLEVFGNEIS
Sequence of Cellular tumor antigen p53 (Homo sapiens) (P04637 whole entry, looked up): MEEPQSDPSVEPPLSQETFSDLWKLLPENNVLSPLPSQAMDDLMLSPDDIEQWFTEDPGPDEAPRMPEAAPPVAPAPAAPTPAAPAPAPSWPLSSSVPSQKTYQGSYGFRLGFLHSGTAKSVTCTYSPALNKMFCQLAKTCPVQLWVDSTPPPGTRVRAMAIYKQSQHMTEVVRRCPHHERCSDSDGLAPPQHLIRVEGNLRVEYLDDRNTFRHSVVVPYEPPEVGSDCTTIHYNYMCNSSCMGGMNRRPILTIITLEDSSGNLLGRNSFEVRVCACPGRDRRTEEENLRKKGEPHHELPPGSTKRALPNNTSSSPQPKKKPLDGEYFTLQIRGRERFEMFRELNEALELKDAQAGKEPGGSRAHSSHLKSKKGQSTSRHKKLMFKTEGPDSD
Sequence of Glucocorticoid receptor (Homo sapiens) (P04150 whole entry, looked up): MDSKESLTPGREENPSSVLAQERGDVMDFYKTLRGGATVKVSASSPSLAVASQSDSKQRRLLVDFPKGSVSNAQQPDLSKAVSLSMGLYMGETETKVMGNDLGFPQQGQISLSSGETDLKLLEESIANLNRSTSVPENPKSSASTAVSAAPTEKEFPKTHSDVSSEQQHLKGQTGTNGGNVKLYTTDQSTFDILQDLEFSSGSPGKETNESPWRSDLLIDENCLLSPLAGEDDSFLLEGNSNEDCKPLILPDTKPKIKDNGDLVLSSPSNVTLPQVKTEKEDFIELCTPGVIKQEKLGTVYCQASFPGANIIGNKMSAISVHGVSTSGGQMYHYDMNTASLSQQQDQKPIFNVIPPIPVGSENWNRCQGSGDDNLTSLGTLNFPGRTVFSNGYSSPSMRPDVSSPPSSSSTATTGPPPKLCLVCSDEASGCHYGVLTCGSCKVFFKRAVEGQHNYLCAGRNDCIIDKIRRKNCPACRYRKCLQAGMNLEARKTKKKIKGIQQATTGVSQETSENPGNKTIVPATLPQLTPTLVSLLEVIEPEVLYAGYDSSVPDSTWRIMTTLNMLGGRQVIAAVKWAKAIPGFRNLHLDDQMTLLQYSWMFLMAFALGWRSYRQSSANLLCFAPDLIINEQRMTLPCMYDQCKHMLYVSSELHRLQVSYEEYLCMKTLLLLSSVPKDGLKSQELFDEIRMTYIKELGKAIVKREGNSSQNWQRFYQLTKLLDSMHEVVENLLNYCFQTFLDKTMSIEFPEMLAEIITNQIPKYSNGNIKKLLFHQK

Take `CCCCNP(N)(N)=S`: the compound was classed as inactive in test [1], in test [2], in [3], in test [4], in [5] and in test [6]. In addition, the outcome in test [7], in test [8], in test [9] and in [10] was inactive.

Regarding `CCC(C)c1cc(C(C)(C)C)cc(-n2nc3ccccc3n2)c1O` (centres undefined), the compound was classed as inactive in test [2], in [11], in [3], in [4], in test [12] and in [14]. Further, the AC50 in test [13] is 8.72 µM (active).

With `CC1(C)C(=O)NC(=O)NC1=O`, the outcome in test [1], in test [11], in [3], in test [15], in test [16] and in test [13] was inactive. The result in test [6], in test [7], in test [8] and in [9] was inactive.

Consider `C[C@]12CC[C@H](O)C[C@H]1CC[C@@H]1[C@@H]2C[C@@H](O)[C@]2(C)[C@@H](C3=CC(=O)OC3)CC[C@]12O`, for which the compound was called inactive in test [2], in test [4], in [17], in test [5], in test [13] and in [14]. Also, the results for the AC50 in test [12] and in test [16] were 1.87 µM (active) and 1.29 µM (active), respectively.

`CN(N=O)c1ccccc1`: the outcome in test [1], in test [2], in [18], in [19], in [4] and in [12] was inactive. For the same compound, the compound was called inactive in test [16] and in test [14].

In the case of `C[N+](C)(C)CC(=O)[O-]`, the compound was called inactive in test [1], in test [11], in test [5], in test [16] and in test [13].

Take `CCCC=NO`: the AC50 in test [1] is 43.5 µM (active). In addition, the call in test [2], in test [18], in test [19], in test [3], in test [15] and in test [20] was inactive. The call in test [4], in test [17], in test [12], in [16], in test [13] and in test [6] was inactive. The result in [7], in [8] and in [9] was inactive.

As to `CCCCCCCCCCCC#N`, the half-maximal activity concentration (AC50) in [2] was 165 µM (active); in [12], 80.6 µM (active); in test [13], 44.5 µM (active). Further, the result in test [18], in [19], in [3], in [20], in test [4] and in test [17] was inactive. Moreover, the outcome in [5], in [16] and in [10] was inactive.

`c1ccc2c(c1)CCCC2`: the call in test [1], in test [2], in test [3], in test [15], in [20] and in [4] was inactive. The compound was classed as inactive in test [16], in test [14], in test [6], in [7], in test [8] and in [9]. Besides, the result in [10] was inactive.
